Sampled rows, rich in hits. Any-hit rate of the full collection: about 8.1%.
SW480 rereplic: DNA re-replication induction in SW480 cells; SW480 DNA re-replication, Hoechst DNA content imaging, 48 h; Potency, µM (titrated, usually from 46.1 µM), without a hit: at the highest dose re-replication activation, most hits filed as activators; 1.8% of 340,000 active; AID 624297; also: % of control where 0% means no effect; nearly all actives have a fitted effect of over 55% in size
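Image-based DNA-content assay: after two days of treatment, nuclei were labelled with the DNA dye Hoechst and imaged, and hits were compounds raising the count of nuclei showing high fluorescence intensity.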
KB-3-1 cytotox: kills parental KB-3-1 adenocarcinoma cells; KB-3-1 viability, CellTiter-Glo ATP luminescence, 72 h; 1.4% of 400,000 active; AID 1347075; Potency, µM (doses to about 46.1 µM), actives largely listed as cytotoxic; also: % is scaled to controls: 0 for no effect and ±100 for the full control effect; nearly all actives have a fitted effect of over 60% in size
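KB-3-1 parental drug-naive adenocarcinoma cells in DMEM/10% FBS, incubated 72 h at 37 C with pin-transferred compounds across a concentration series. Viability by CellTiter-Glo luminescence; concentration-response curves fitted after normalization.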
MCF10A rereplic: DNA re-replication induction in MCF 10a cells; AID 624296; 2.9% of 350,000 active; Potency, µM (titrated, usually from 46.1 µM), inactives show top-dose activity, positive = re-replication, usual class: activators; MCF 10A DNA re-replication, Hoechst nuclear intensity, 48 h; also: % of control where 0% means no effect; nearly all actives have a fitted effect of over 50% in size
KB-V1 MDR tox: KB-V1 MDR subline cytotoxicity; KB-V1 MDR cells viability, CellTiter-Glo, 72 h; Potency, µM (doses to about 46.1 µM), actives largely listed as cytotoxic; 3.4% of 400,000 active; AID 1347076; also: % is scaled to controls: 0 for no effect and ±100 for the full control effect; nearly all actives have a fitted effect of over 60% in size
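KB-V1 cells (P-gp-expressing MDR subline of KB-3-1) in phenol-red-free DMEM with 10% FBS were exposed to library compounds over a concentration series for 72 h at 37 degrees C. Viability read by CellTiter-Glo luminescence; concentration-effect curves fitted after normalization.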
ELG1 DNA repair: ELG1-dependent DNA repair inhibition | Potency, µM (top dose mostly 46.1 µM), inactives show top-dose activity change, negative = inhibition, usual class: inhibitors | 2.3% of 330,000 active | HEK293T ELG1-luciferase reporter, luminescence, 16 h; DNA damage induced by 5-fluorouridine; also: % is scaled to controls: 0 for no effect and ±100 for the full control effect; nearly all actives have a fitted effect of over 55% in size
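Luminescence from the luciferase reporter, measured 30 min after ONE-Glo reagent at room temperature, was the read-out. Beforehand, 2,000 cells per well were exposed for 16 hr at 37 °C to 5-fluorouridine together with compound or vehicle.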
* hit, by the source's call; [ ] = another dose, or the depositor's remark. Calls follow the shape of the dose curve; as a rule, active = well fitted curve in the direction sought with a large enough effect; inconclusive = small, poorly fitted or top-dose-only effect, or another doubt; inactive = no such curve, though single readings can be large; an effect the other way counts as inactive or inconclusive. Potency is read from the fitted curve at half-maximal effect.

COCCNC(=O)c1cc2c(=O)n3cccc(C)c3nc2n1C was read as SW480 rereplic -0.9%, KB-3-1 cytotox 3.26µM*, MCF10A rereplic inconclusive, KB-V1 MDR tox 5.8µM* and ELG1 DNA repair inconclusive.
For Cc1ccc2nc(SCn3nnc4ccccc4c3=O)[nH]c2c1 the results were SW480 rereplic 0.0%, KB-3-1 cytotox inactive, MCF10A rereplic inconclusive, KB-V1 MDR tox 23.1µM* and ELG1 DNA repair inconclusive.
`CC(C)C[C@H]1CNC(=S)N1CC1CCCN1C[C@H](Cc1ccccc1)N1C[C@H](Cc2ccc(O)cc2)N(CC2CCCCC2)C1=S` (some centres not stated) gave SW480 rereplic 4.61µM*, KB-3-1 cytotox inconclusive, MCF10A rereplic -41.0% and KB-V1 MDR tox inconclusive.
`COc1ccc(CCNc2ncnc3nc[nH]c23)cc1` gave KB-3-1 cytotox inactive and KB-V1 MDR tox inactive.
For N#C/C(=C/c1ccc(Sc2nc3ccccc3[nH]2)o1)c1ccccc1F the results were SW480 rereplic inconclusive, KB-3-1 cytotox inactive, MCF10A rereplic 19.5%, KB-V1 MDR tox 3.66µM* and ELG1 DNA repair inconclusive.
Screening C=CCn1c(O)c(N=NC(=O)CNC(=O)Cc2ccccc2)c2ccccc21 returned SW480 rereplic inconclusive, KB-3-1 cytotox inactive, MCF10A rereplic -2.0%, KB-V1 MDR tox inactive and ELG1 DNA repair 10.3%.
Screening Cc1ccc(C(O)(C(=O)NNS(=O)(=O)c2ccc(C)cc2)c2ccc(C)cc2)cc1 returned SW480 rereplic 18.8%, KB-3-1 cytotox inactive, MCF10A rereplic 29.7%, KB-V1 MDR tox inconclusive and ELG1 DNA repair -2.7%.
Screening COc1ccc(-c2nn(-c3ccccc3)cc2/C=N/n2cnnc2)cc1OC returned SW480 rereplic -5.2%, KB-3-1 cytotox inactive, MCF10A rereplic -14.2%, KB-V1 MDR tox inactive and ELG1 DNA repair inconclusive.
Screening O=C1CC(N2CCOCC2)C(=O)N1Cc1ccc(N2CCCC2=O)cc1 (configuration not stated) returned SW480 rereplic -5.9%, KB-3-1 cytotox inactive, MCF10A rereplic -5.3%, KB-V1 MDR tox inactive and ELG1 DNA repair 8.8%.
CC(C)CN(C(=O)COC(=O)c1ccccc1SCC(=O)N1CCCC1)C1CCS(=O)(=O)C1 (configuration not stated) was read as SW480 rereplic -5.3%, KB-3-1 cytotox inactive, MCF10A rereplic -5.1% and KB-V1 MDR tox inactive.
COc1ccc(-c2ccc3c(c2)C2CC3CCN2)cc1 (configuration not stated) was read as SW480 rereplic 27.1%, KB-3-1 cytotox inactive, MCF10A rereplic 20.6µM* and KB-V1 MDR tox inactive.
Screening Cc1ccc(NS(=O)(=O)c2ccc(NC(=O)C(C)Sc3ccc(Cl)cc3)cc2)c(C)c1 (configuration not stated) returned SW480 rereplic inconclusive, KB-3-1 cytotox inconclusive, MCF10A rereplic inconclusive, KB-V1 MDR tox inactive and ELG1 DNA repair 20.6µM*.
COc1cc(-c2ccc3oc(-c4ccsc4)cc(=O)c3c2)cc(OC)c1OC was read as SW480 rereplic -49.2%, KB-3-1 cytotox inconclusive, MCF10A rereplic inconclusive, KB-V1 MDR tox inactive and ELG1 DNA repair 16.4µM*.
Screening CC(O)CN=c1cc(-c2ccccc2)oc2ccc(Cl)cc12 (configuration not stated) returned SW480 rereplic 25.3%, KB-3-1 cytotox 20.6µM*, MCF10A rereplic inconclusive, KB-V1 MDR tox inconclusive and ELG1 DNA repair inconclusive.
`CC(Sc1n[nH]c(=O)n1Cc1ccccc1)C(=O)NCC1CCCO1` (configuration not stated) gave SW480 rereplic -1.3%, KB-3-1 cytotox inactive, MCF10A rereplic 0.2%, KB-V1 MDR tox inactive and ELG1 DNA repair 1.5%.
CCOc1ccc(OCC)c(NC(=O)C2CCCN(c3ncccn3)C2)c1 (configuration not stated) was read as SW480 rereplic -3.2%, KB-3-1 cytotox inactive, MCF10A rereplic 2.8%, KB-V1 MDR tox inactive and ELG1 DNA repair inconclusive.
`CC(C)(C)c1ccc(SC2=C[C@@]3(O)CC[C@@H](O)[C@@](Sc4ccc(C(C)(C)C)cc4)(C2=O)[C@H]3O)cc1` gave KB-3-1 cytotox inconclusive and KB-V1 MDR tox 13µM*.
CC1(C)CC2(C)OC(=N)C1(C#N)C2(C#N)C#N (configuration not stated) was read as SW480 rereplic 4.6%, KB-3-1 cytotox inactive, MCF10A rereplic 23.1µM*, KB-V1 MDR tox inactive and ELG1 DNA repair 0.0%.
CCCC(=O)Nc1cc(C)cn(Cc2c(F)cccc2Cl)c1=O was read as SW480 rereplic -6.4%[9.22 µM], KB-3-1 cytotox inactive, MCF10A rereplic -6.6%, KB-V1 MDR tox inactive and ELG1 DNA repair -26.9%.
For CCOC(=O)N1CCN(C(=O)c2ccc(S(=O)(=O)Nc3ccc(C)cc3)cc2)CC1 the results were SW480 rereplic -2.5%, KB-3-1 cytotox 7.31µM*, MCF10A rereplic -3.0%, KB-V1 MDR tox 10.3µM* and ELG1 DNA repair inconclusive.
Cc1ccc(S(=O)(=O)N2CCN(S(=O)(=O)c3ccccc3Br)C2=O)cc1 was read as SW480 rereplic 10.6%, KB-3-1 cytotox inactive, MCF10A rereplic inconclusive, KB-V1 MDR tox inactive and ELG1 DNA repair -5.2%.
For CCOc1ccccc1-c1nc2c([nH]1)c(=O)n(C)c(=O)n2C the results were SW480 rereplic 19.0%, KB-3-1 cytotox inconclusive, MCF10A rereplic 1.6%, KB-V1 MDR tox 10.3µM* and ELG1 DNA repair -0.6%.
Cc1cccc2[nH]cc(/C=C3/C=Nc4ccccc43)c12 was read as KB-3-1 cytotox inactive and KB-V1 MDR tox inactive.
Screening CC(=O)Nc1cccc(-c2nnc(-c3ccccc3)o2)c1 returned SW480 rereplic -2.2%, KB-3-1 cytotox inactive, MCF10A rereplic -12.4%, KB-V1 MDR tox inconclusive and ELG1 DNA repair inconclusive.
Nc1c(C(=O)NCc2ccccc2)c2nc3ccccc3nc2n1CCCN1CCOCC1 was read as SW480 rereplic 18.4µM*, KB-3-1 cytotox inactive, MCF10A rereplic 18.4µM*, KB-V1 MDR tox inactive and ELG1 DNA repair 20.6µM*.
CCc1ccccc1NC(=O)CN(C)C(=O)CSc1nc2cc(Cl)ccc2s1 was read as SW480 rereplic inconclusive, KB-3-1 cytotox inactive, MCF10A rereplic -49.5%, KB-V1 MDR tox 14.6µM* and ELG1 DNA repair inconclusive.
CC(C)C[C@H](NC(=O)c1nc[nH]c1C(=O)N1CCN(C(=O)OC(C)(C)C)CC1)C(=O)OC(C)(C)C was read as SW480 rereplic 16.4µM*, KB-3-1 cytotox 5.8µM*, MCF10A rereplic inconclusive, KB-V1 MDR tox inactive and ELG1 DNA repair -6.5%.
Screening COc1cccc(NC(=O)COC(=O)c2cc(S(=O)(=O)N3CCOCC3)ccc2C)c1 returned SW480 rereplic -3.7%, KB-3-1 cytotox inactive, MCF10A rereplic -3.5%, KB-V1 MDR tox inactive and ELG1 DNA repair 16.4µM*.
`CC(=O)Nc1c(Cl)c(Cl)c2c(c1Cl)C(=O)c1cc(Cl)ccc1-2` gave SW480 rereplic -0.9%, KB-3-1 cytotox 20.6µM*, MCF10A rereplic 0.4% and KB-V1 MDR tox 14.6µM*.

Screening data (PubChem)
